Data on eight compounds can be found in PubChem BioAssay (EPA / NIEHS).

Results filed as inconclusive are left out. The source made the active and inactive calls. The calls were made as follows, unless noted: active = hit-call score of the fitted dose curve at least 0.9, where 1 is the maximum; inactive = score below 0.9.

The nature of assay [1]: BSK_LPS_PGE2: BioMAP Diversity Plus: LPS Assay for Prostaglandin E2 (PGE2) Biomarker Activity (AID 2283082). The note with it: primary human HUVEC with PBMC; actives raise or lower the signal. The procedure, abridged: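 PGE2 release measured by ELISA in an LPS-activated co-culture of human umbilical vein endothelial cells and peripheral blood mononuclear cells, read at 24 h post-dosing. DMSO served as baseline for bidirectional curve fitting.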

Read-out in assay [2]: Macrophage colony-stimulating factor (MCSF), CSF1 (gene 1435)
Briefly: BSK_LPS_MCSF: BioMAP Diversity Plus: LPS Assay for Macrophage colony-stimulating factor (MCSF) Biomarker Activity (AID 2283083). The note with it: primary human HUVEC with PBMC; actives raise or lower the signal. The gist of the method: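 Human umbilical vein endothelial cells co-cultured with peripheral blood mononuclear cells were exposed to compound for 24 h. M-CSF levels were measured by ELISA, and bidirectional curve fitting used DMSO as the negative control and baseline.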

Read-out in assay [3]: Tissue Factor, F3 (gene 2152)
Briefly: BSK_LPS_TissueFactor: BioMAP Diversity Plus: LPS Assay for Tissue Factor Biomarker Activity (AID 2283084). The following applies: primary human HUVEC with PBMC; actives raise or lower the signal. The gist of the method: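 Human umbilical vein endothelial cells co-cultured with peripheral blood mononuclear cells were dosed and stimulated with LPS. Cell-surface CD142 was quantified by ELISA at 24 h. Activity was fitted bidirectionally against DMSO baseline.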

Read-out in assay [4]: Tumor necrosis factor (Homo sapiens) (UniProt P01375)
Put plainly: BSK_LPS_TNFa: BioMAP Diversity Plus: LPS Assay for Tumour Necrosis Factor alpha (TNFa) Biomarker Activity (AID 2283085).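 As to AC50: TNFa protein level quantified by ELISA in the co-culture.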 The note with it: primary human HUVEC with PBMC; actives raise or lower the signal. The gist of the method: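 TNFa was quantified by ELISA in LPS-activated co-cultures of human endothelial cells and PBMC, 24 h post-dosing. Both increases and decreases versus DMSO were fitted.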

Read-out in assay [5]: Vascular cell adhesion molecule 1 (VCAM1), VCAM1 (gene 7412)
Briefly: BSK_LPS_VCAM1: BioMAP Diversity Plus: LPS Assay for Vascular cell adhesion molecule 1 (VCAM1) Biomarker Activity (AID 2283086). The note with it: primary human HUVEC with PBMC; actives raise or lower the signal. The procedure, abridged:
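VCAM-1 quantified by ELISA in an LPS-activated co-culture of human endothelial cells and peripheral blood mononuclear cells, read 24 h post-treatment. Fitted in both directions versus DMSO; parallel SRB staining flags overt cytotoxicity.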

Read-out in the next assay: CD38, CD38 (gene 952)
Briefly: BSK_SAg_CD38: BioMAP Diversity Plus: SAg Assay for CD38 Biomarker Activity (AID 2283087). The note with it: primary human HUVEC with PBMC; actives raise or lower the signal. The gist of the method: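 CD38 quantified by ELISA (fluorescence) in a superantigen-activated endothelial cell–PBMC co-culture at 24 h post-dose. Activity fitted in both directions relative to DMSO; parallel SRB and Alamar Blue cytotoxicity read-outs.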

Read-out in a further assay: CD40, CD40 (gene 958)
Briefly: BSK_SAg_CD40: BioMAP Diversity Plus: SAg Assay for CD40 Biomarker Activity (AID 2283088). The note with it: primary human HUVEC with PBMC; actives raise or lower the signal. The gist of the method: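 Human umbilical vein endothelial cells co-cultured with PBMC; CD40 levels measured by ELISA with fluorescence read-out 24 h after chemical dosing. Gain or loss of signal fitted bidirectionally against DMSO baseline.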

Read-out in a further assay: CD69, CD69 (gene 969)
Briefly: BSK_SAg_CD69: BioMAP Diversity Plus: SAg Assay for CD69 Biomarker Activity (AID 2283089).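 As to AC50: cell surface CD69 protein quantified by ELISA with fluorescence detection.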 The note with it: primary human HUVEC with PBMC; actives raise or lower the signal. The procedure, abridged: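 ELISA, fluorescence read-out: CD69 on human umbilical vein endothelial cell + PBMC co-culture, 24 h post-dosing. Gain or loss of signal fitted bidirectionally against DMSO baseline.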

Read-out in assay [6]: Monocyte Chemoattractant Protein-1 (MCP1), CCL2 (gene 6347)
Put plainly: BSK_SAg_MCP1: BioMAP Diversity Plus: SAg Assay for Monocyte Chemoattractant Protein-1 (MCP1) Biomarker Activity (AID 2283090). The note with it: primary human HUVEC with PBMC; actives raise or lower the signal. The procedure, abridged: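 Values derive from bidirectional fitting of ELISA-measured MCP1 against DMSO controls. Readings were taken 24 h after dosing human vascular endothelial cells co-cultured with peripheral blood mononuclear cells under superantigen stimulation.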

Read-out in assay [7]: E-selectin (Homo sapiens) (UniProt P16581)
Put plainly: BSK_SAg_Eselectin: BioMAP Diversity Plus: SAg Assay for Eselectin Biomarker Activity (AID 2283091). The following applies: primary human HUVEC with PBMC; actives raise or lower the signal. The procedure, abridged: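 HUVEC co-cultured with PBMC, compound dosed then read at 24 h; E-selectin measured by ELISA. Activity fitted bidirectionally against DMSO as negative control and baseline.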

Read-out in assay [8]: Monokine induced gamma interferon (MIG), CXCL9 (gene 4283)
Briefly: BSK_SAg_MIG: BioMAP Diversity Plus: SAg Assay for Monokine induced gamma interferon (MIG) Biomarker Activity (AID 2283092). The note with it: primary human HUVEC with PBMC; actives raise or lower the signal. The procedure, abridged: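 ELISA readout of MIG/CXCL9; primary human umbilical vein endothelial cells co-cultured with peripheral blood mononuclear cells; 24 h post-dose; gain/loss fit vs DMSO baseline.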

The nature of assay [9]: BSK_SAg_PBMCCytotoxicity: PBMC Cytotoxicity Assessment in the BioMAP Diversity Plus: SAg Assay (AID 2283093).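 Also: PBMC viability measured as Alamar Blue reduction fluorescence at 546/580 nm; fitted both ways against DMSO so a hit may be loss or gain of signal.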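 As to AC50: PBMC superantigen activated with SEB plus TSST-1 one hour after compound addition.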 The note with it: primary human HUVEC with PBMC. The gist of the method: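 Alamar Blue reduction (6 h, 546/580 nm) reports PBMC cytotoxicity after 90 h superantigen activation (SEB, TSST-1; 20 ng/mL final each) with 1 h compound pre-treatment. Gain or loss of signal fitted versus DMSO.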

Read-out in assay [10]: Interleukin-8 (IL8), CXCL8 (gene 3576)
Briefly: BSK_SAg_IL8: BioMAP Diversity Plus: SAg Assay for Interleukin-8 (IL8) Biomarker Activity (AID 2283094). The note with it: primary human HUVEC with PBMC; actives raise or lower the signal. The procedure, abridged: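 ELISA readout of IL-8 from a superantigen-activated endothelial/PBMC primary human co-culture, taken 24 h post-dosing and fitted in both directions against DMSO; parallel SRB total-protein staining flags overt cytotoxicity.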

The nature of assay [11]: BSK_SAg_SRB: Viability Assessment in the BioMAP Diversity Plus: SAg Assay (AID 2283096).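 Also: cells read one day after compound addition; hits may be either gain or loss of signal compared with DMSO.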 The note with it: primary human HUVEC with PBMC. The gist of the method: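 This overt-cytotoxicity endpoint quantifies protein in human endothelial/PBMC co-cultures at 24 h using SRB absorbance (560 nm) after trichloroacetic acid fixation. Values reflect signal change from the DMSO negative control, fitted bidirectionally.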

A short description of assay [12]: BSK_SAg_Proliferation: Cell Proliferation Assessment in the BioMAP Diversity Plus: SAg Assay (AID 2283095).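 Also: relative cell number as total protein by SRB absorbance in sub-confluent culture.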 The following applies: primary human HUVEC with PBMC. The procedure, abridged: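 Relative cell number in the endothelial cell/PBMC co-culture was quantified at 96 h by SRB staining (0.1% SRB, 10% TCA fixation, read at 560 nm). Curves were fitted in both directions relative to DMSO baseline.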

Assay [13] has as its target human CYP2A6, CYP2A6 (gene 1548) (UniProt P11509). Briefly: NVS_ADME_hCYP2A6: NovaScreen (NVS) CYP450-related Enzyme Activity (ADME) Assay for human CYP2A6 (AID 2283099; active = hit-call score of the fitted dose curve at least 0.9, where 1 is the maximum). The procedure, abridged: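 Cell-free fluorescence readout of recombinant human CYP2A6 expressed in insect cells, read 0.5 h after dosing; loss of signal versus acetonitrile negative control. Primary screen in duplicate at 10 uM; actives re-run in concentration-response up to 20 uM.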

The target in assay [14] is human CYP1A1, CYP1A1 (gene 1543) (UniProt P04798). Put plainly: NVS_ADME_hCYP1A1: NovaScreen (NVS) CYP450-related Enzyme Activity (ADME) Assay for human CYP1A1 (AID 2283100; active = hit-call score of the fitted dose curve at least 0.9, where 1 is the maximum). The procedure, abridged: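 Cell-free fluorescence assay of recombinant human CYP1A1 activity with a specific substrate, read 1 h after dosing. Compounds were screened in duplicate at 10 uM, then hits tested in concentration-response up to 20 uM; acetonitrile served as baseline.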
Sequence of human CYP1A1, CYP1A1 (gene 1543) (P04798 whole entry, looked up): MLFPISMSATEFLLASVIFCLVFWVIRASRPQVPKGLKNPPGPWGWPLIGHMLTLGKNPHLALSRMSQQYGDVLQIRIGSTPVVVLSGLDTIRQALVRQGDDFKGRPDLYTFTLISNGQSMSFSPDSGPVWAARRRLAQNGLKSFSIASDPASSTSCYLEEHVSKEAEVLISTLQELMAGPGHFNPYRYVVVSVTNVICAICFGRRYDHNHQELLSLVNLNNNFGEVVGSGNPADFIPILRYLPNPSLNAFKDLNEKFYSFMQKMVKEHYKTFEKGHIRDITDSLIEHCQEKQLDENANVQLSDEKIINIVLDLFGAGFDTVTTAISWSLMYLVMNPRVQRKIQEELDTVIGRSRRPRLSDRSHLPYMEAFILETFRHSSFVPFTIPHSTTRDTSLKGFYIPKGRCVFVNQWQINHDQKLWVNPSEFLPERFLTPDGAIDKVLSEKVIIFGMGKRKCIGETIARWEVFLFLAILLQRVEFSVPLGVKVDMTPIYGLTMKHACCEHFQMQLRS

Sequence of Tumor necrosis factor (Homo sapiens) (P01375 whole entry, looked up): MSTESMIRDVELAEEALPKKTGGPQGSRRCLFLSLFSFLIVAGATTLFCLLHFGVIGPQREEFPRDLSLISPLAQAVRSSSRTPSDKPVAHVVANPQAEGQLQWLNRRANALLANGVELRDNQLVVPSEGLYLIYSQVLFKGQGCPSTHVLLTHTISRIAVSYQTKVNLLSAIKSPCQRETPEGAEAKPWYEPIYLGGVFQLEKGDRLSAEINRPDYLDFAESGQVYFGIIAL
Sequence of E-selectin (Homo sapiens) (P16581 whole entry, looked up): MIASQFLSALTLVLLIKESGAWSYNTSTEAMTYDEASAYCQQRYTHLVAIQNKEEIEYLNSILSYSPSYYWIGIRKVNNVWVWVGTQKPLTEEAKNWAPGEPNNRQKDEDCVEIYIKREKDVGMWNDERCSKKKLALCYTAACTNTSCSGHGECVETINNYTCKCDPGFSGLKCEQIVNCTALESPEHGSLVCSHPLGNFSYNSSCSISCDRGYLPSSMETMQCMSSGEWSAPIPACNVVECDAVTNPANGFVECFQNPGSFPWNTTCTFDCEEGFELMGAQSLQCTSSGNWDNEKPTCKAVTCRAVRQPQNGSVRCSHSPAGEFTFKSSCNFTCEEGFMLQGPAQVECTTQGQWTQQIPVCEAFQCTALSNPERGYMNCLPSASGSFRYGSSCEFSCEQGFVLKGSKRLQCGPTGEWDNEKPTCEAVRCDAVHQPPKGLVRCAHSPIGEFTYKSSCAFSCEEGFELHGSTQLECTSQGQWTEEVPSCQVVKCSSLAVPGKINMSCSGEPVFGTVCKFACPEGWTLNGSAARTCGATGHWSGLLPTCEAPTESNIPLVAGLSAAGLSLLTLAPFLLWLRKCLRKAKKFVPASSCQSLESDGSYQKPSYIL
Sequence of human CYP2A6, CYP2A6 (gene 1548) (P11509 whole entry, looked up): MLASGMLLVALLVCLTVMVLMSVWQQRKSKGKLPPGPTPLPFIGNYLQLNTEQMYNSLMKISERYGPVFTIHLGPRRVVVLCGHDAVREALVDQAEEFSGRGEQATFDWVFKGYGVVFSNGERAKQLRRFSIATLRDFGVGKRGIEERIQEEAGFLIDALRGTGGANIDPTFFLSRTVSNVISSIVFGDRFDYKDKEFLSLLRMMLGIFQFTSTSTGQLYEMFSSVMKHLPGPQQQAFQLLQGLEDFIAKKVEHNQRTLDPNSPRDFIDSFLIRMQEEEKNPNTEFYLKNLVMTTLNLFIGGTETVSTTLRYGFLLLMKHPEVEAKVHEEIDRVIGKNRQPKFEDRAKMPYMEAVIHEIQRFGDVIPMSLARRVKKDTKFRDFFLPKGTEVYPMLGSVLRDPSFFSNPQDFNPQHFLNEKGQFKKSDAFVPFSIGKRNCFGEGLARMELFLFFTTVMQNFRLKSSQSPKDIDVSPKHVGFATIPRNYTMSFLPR

As usually defined, the AC50 is the concentration at which the activity in the assay is half-maximal. In the case of `Cc1ccc(N)cc1O`, the values for the concentration at half-maximal activity (AC50) in assay [1], in [7] and in assay [9] were 4.87 µM (active), 6.15 µM (active) and 9.99 µM (active), respectively. Also, the outcome was “inactive” in assay [2]; “inactive” in assay [3]; “inactive” in assay [4]; “inactive” in assay [5]; “inactive” with CD38, CD38 (gene 952); “inactive” with CD40, CD40 (gene 958). Besides, the outcome is “inactive” with CD69, CD69 (gene 969); “inactive” in [6]; “inactive” in [8]; “inactive” in assay [10]; “inactive” in assay [11].
Consider `NC(=O)NO`, for which the outcome in assay [1] is “inactive”; in assay [2], “inactive”; in assay [3], “inactive”; in assay [4] it was “inactive”; in assay [5], “inactive”; with CD38, CD38 (gene 952), “inactive”. The outcome with CD40, CD40 (gene 958) is “inactive”; with CD69, CD69 (gene 969) it was “inactive”; in [6] it was “inactive”; in assay [7], “inactive”; in assay [8], “inactive”; in [9] it was “inactive”. In addition, the outcome in assay [10] and in assay [11] was inactive.
As to `Cc1ccc(C)c(O)c1`, the values for the AC50 in assay [1] and in assay [4] were 9.83 µM (active) and 0.796 µM (active), respectively. Also, the outcome in assay [2] was “inactive”; in [3], “inactive”; in [5], “inactive”; with CD38, CD38 (gene 952) it was “inactive”; with CD40, CD40 (gene 958), “inactive”; with CD69, CD69 (gene 969) it was “inactive”. Further, the result in [6], in [7], in [8], in [9], in assay [10] and in assay [11] was inactive.
For the compound `CC(C)=CCCC(C)=CC=O`, the outcome in [1] is “inactive”; in assay [2], “inactive”; in [3], “inactive”; in assay [4], “inactive”; with CD38, CD38 (gene 952) it was “inactive”; with CD40, CD40 (gene 958) it was “inactive”. Moreover, the outcome with CD69, CD69 (gene 969) is “inactive”; in assay [6], “inactive”; in [7] it was “inactive”; in [8] it was “inactive”; in [9] it was “inactive”; in assay [10], “inactive”. Moreover, the result in [12], in [11] and in assay [13] was inactive. In addition, the AC50 in assay [5] is 33.7 µM (active).
With `CCN(C(=O)c1cc(C)cc(OC[C@H](C)Nc2ccncc2)c1)C(C)C`, the outcome in assay [1] is “inactive”; in [2] it was “inactive”; in assay [3], “inactive”; in assay [4], “inactive”; in [5], “inactive”; in the assay with CD38, CD38 (gene 952), “inactive”. In addition, the outcome with CD40, CD40 (gene 958) was “inactive”; with CD69, CD69 (gene 969), “inactive”; in [6], “inactive”; in assay [7], “inactive”; in assay [8] it was “inactive”; in assay [9], “inactive”. Further, the outcome in assay [10] and in assay [11] was inactive.
As for `O=c1n(CC2CO2)c(=O)n(CC2CO2)c(=O)n1CC1CO1` (stereo not drawn), the outcome in [1], in assay [3], in assay [4], in [8] and in assay [9] was inactive. In addition, the AC50 was 20 µM (active) in [2]; 21.8 µM (active) in [5]; 18.5 µM (active) in the assay with CD38, CD38 (gene 952); 20 µM (active) in the assay with CD40, CD40 (gene 958); 20 µM (active) with CD69, CD69 (gene 969); 20 µM (active) in assay [6]. In addition, the half-maximal activity concentration (AC50) was 10.7 µM (active) in assay [7], 20 µM (active) in assay [10] and 17.5 µM (active) in assay [11].
For the compound `CC1=CC(=O)CC(C)(C)C1`, the outcome was “inactive” in assay [1]; “inactive” in assay [2]; “inactive” in assay [3]; “inactive” in assay [4]; “inactive” in assay [5]; “inactive” with CD38, CD38 (gene 952). Moreover, the outcome with CD40, CD40 (gene 958) was “inactive”; in the assay with CD69, CD69 (gene 969) it was “inactive”; in assay [6] it was “inactive”; in assay [7], “inactive”; in [8], “inactive”; in assay [9], “inactive”. The result in assay [10], in assay [12], in assay [11] and in assay [13] was inactive.
In the case of `Fc1ccccc1[C@@H](F)COC1CCC(Nc2ncnc3[nH]ncc23)CC1` (stereo partly drawn), the result in [1], in assay [3], in assay [4], in assay [5], in [7] and in assay [8] was inactive. In addition, in assay [14], the compound was classed as inactive. Besides, the AC50 in assay [2] was 20 µM (active); with CD38, CD38 (gene 952), 20 µM (active); with CD40, CD40 (gene 958) it was 16.3 µM (active); in the assay with CD69, CD69 (gene 969), 24.2 µM (active); in assay [6] it was 31.6 µM (active); in assay [9], 13.7 µM (active). In addition, the AC50 in [10] is 20 µM (active); in [12] it was 26.8 µM (active); in assay [11], 25.4 µM (active).
